# Experimental data taken from the supplement of paper PMC10105736.
# A number with no mark means an inactive call.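 Rule for the calls: active = MAPPIT score above the 99th percentile of random reference set scores in the same batch; inactive = at or below it.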
# B1: run (protein)
# chain: MHLPAGPTMVANNTQVLAAAAAAAAAAAAAVAQGPGPQQSSNATTASAIAINPAQSLANTSTHSASSTGSSTPDLSTNNTSSSSNATTSPQNSAKMPSSMTDMFASLHEMLQEYHGELAQTGSPSILCSALPNHWRSNKSLPGAFKVIALDDVPDGTLVSIKCGNDENYCGELRNCTTTMKNQVAKFNDLRFVGRSGRGKSFTLTITIATYPVQIASYSKAIKVTVDGPREPRSKQSYGYPHPGAFNPFMLNPAWLDAAYMTYGYADYFRHQAAAQAAQVHHPALAKSSASSVSPNPNPSVATSSSSAVQPSEYPHPAAAVAAAAGQPAAMMPSPPGAAPATPYAIPQFPFNHVAAAAAAKAATPHAFHPYNFAAAAGLRARNAALHHQSEPVHVSPASSRPSSSSPTQQHVLLKLNTSIETSSIHEQSASDGDSDDEQIDVVKSEFDLDKSLDVAPLRMRCDLKAPSAMKPLYHESGPGAVANSRQPSPETTTKIKSAAVQQKTVWRPY
# B2: Chi (protein)
# chain: MSWQDYVDNQLLASQCVTKACIAGHDGNIWAQSSGFEVTKEELSKLISGFDQQDGLTSNGVTLAGQRYIYLSGTDRVVRAKLGRSGVHCMKTTQAVIVSIYEDPVQPQQAASVVEKLGDYLITCGY
# B3: Rm62 (protein)
# chain: MLKLVQYIAPRVGGATPRPTACGWGNLLLISPRSGASSEKCITQRRHFLFSSASSSGTFASSSSLCTEQRQQFHGSRRNRETILFPSTYSSLQAQSQRAFRDSSKPDSDDYVDSIPKAEQRTRTRKSLFNDPDERTEEIKIEGVMAPHDRDFGHSGRGGRGGDRGGDDRRGGGGGGNRFGGGGGGGDYHGIRNGRVEKRRDDRGGGNRFGGGGGFGDRRGGGGGGSQDLPMRPVDFSNLAPFKKNFYQEHPNVANRSPYEVQRYREEQEITVRGQVPNPIQDFSEVHLPDYVMKEIRRQGYKAPTAIQAQGWPIAMSGSNFVGIAKTGSGKTLGYILPAIVHINNQQPLQRGDGPIALVLAPTRELAQQIQQVATEFGSSSYVRNTCVFGGAPKGGQMRDLQRGCEIVIATPGRLIDFLSAGSTNLKRCTYLVLDEADRMLDMGFEPQIRKIVSQIRPDRQTLMWSATWPKEVKQLAEDFLGNYIQINIGSLELSANHNIRQVVDVCDEFSKEEKLKTLLSDIYDTSESPGKIIIFVETKRRVDNLVRFIRSFGVRCGAIHGDKSQSERDFVLREFRSGKSNILVATDVAARGLDVDGIKYVINFDYPQNSEDYIHRIGRTGRSNTKGTSFAFFTKNNAKQAKALVDVLREANQEINPALENLARNSRYDGGGGRSRYGGGGGGGRFGGGGFKKGSLSNGRGFGGGGGGGGEGRHSRFD
# B4: drk (protein)
# chain: MEAIAKHDFSATADDELSFRKTQILKILNMEDDSNWYRAELDGKEGLIPSNYIEMKNHDWYYGRITRADAEKLLSNKHEGAFLIRISESSPGDFSLSVKCPDGVQHFKVLRDAQSKFFLWVVKFNSLNELVEYHRTASVSRSQDVKLRDMIPEEMLVQALYDFVPQESGELDFRRGDVITVTDRSDENWWNGEIGNRKGIFPATYVTPYHS
# B5: bcd (protein)
# chain: MAQPPPDQNFYHHPLPHTHTHPHPHSHPHPHSHPHPHHQHPQLQLPPQFRNPFDLLFDERTGAINYNYIRPYLPNQMPKPDVFPSEELPDSLVMRRPRRTRTTFTSSQIAELEQHFLQGRYLTAPRLADLSAKLALGTAQVKIWFKNRRRRHKIQSDQHKDQSYEGMPLSPGMKQSDGDPPSLQTLSLGGGATPNALTPSPTPSTPTAHMTEHYSESFNAYYNYNGGHNHAQANRHMHMQYPSGGGPGPGSTNVNGGQFFQQQQVHNHQQQLHHQGNHVPHQMQQQQQQAQQQQYHHFDFQQKQASACRVLVKDEPEADYNFNSSYYMRSGMSGATASASAVARGAASPGSEVYEPLTPKNDESPSLCGIGIGGPCAIAVGETEAADDMDDGTSKKTTLQILEPLKGLDKSCDDGSSDDMSTGIRALAGTGNRGAAFAKFGKPSPPQGPQPPLGMGGVAMGESNQYQCTMDTIMQAYNPHRNAAGNSQFAYCFN
# B6: Blos2 (protein)
# chain: MDKPTTSAAAAAAQDSNLLPDSPQHGPTLSSASSFEALTRHDPNLSRLATKMFNKTEEYITHELNAPLEDYKLLEEMNKATIAKYKDMRQIAENLNTSTSELSLKFQQLAPMMQQIDEISDTVDKLEAAAYKLDAYSIALENRVKCVLQRKSGGGQVAQ
# B7: Polr3F (protein)
# chain: MATEVSQLLLAVVQGIPAGATNDDLTKALPDVPAATRVEALNILLQEGGIEILKKGEKLVYRAKDPEKKSALPKDADNEEKVVYGIVEEGGNKGIWIRDIRMKSNLNMIQLNKILKNLETKKLIKAVKSVNASKKKVYMLYNLEPDLSITGGAWYQDQDFEVEFVDVLNQQCLRFLQMKRDSAEKKREGPLAFKQMSCCTVNEVQKFISDLGISKVNLAEADLETILKTVVYDGNAERVRQQDGSFVYRAVNAPLPPTGLVQMPCGICPVIKNCSNCGDVTAITCEYMRDWLD
# Assays:
# Assay in all cases: MAPPIT interaction score (arbitrary units); higher = stronger binary interaction signal, active = hit call of the paper
# Bro = details: MAPPIT configuration: N-N; pair source set: screen_2
# Bx = details: MAPPIT configuration: N-N; pair source set: screen_2
# CG5618 = details: MAPPIT configuration: N-N; pair source set: Curagen_low_conf
# Lim1 = details: MAPPIT configuration: N-N; pair source set: Curagen_high_conf
# C15 = details: MAPPIT configuration: N-N
# CG8813 = details: MAPPIT configuration: N-N; pair source set: Lit-BS-16
# Lamtor3 = details: MAPPIT configuration: N-N; pair source set: Curagen_high_conf
# Nplp1 = details: MAPPIT configuration: N-N; pair source set: Curagen_low_conf
# Rm62 = details: MAPPIT configuration: N-N; pair source set: Curagen_low_conf
# Traf-like = details: MAPPIT configuration: N-N; pair source set: Curagen_low_conf
# row = details: MAPPIT configuration: N-N; pair source set: Curagen_low_conf
# Blos2 = details: MAPPIT configuration: N-N; pair source set: Curagen_low_conf
# Bin1 = details: MAPPIT configuration: N-N; pair source set: Lit-BM-16
# Dhx15 = details: MAPPIT configuration: N-N; pair source set: DPIM
# p53 = details: MAPPIT configuration: N-N; pair source set: Finley_Y2H
# Blos1 = details: MAPPIT configuration: N-N; pair source set: Finley_Y2H
# Tm1 = details: MAPPIT configuration: N-N; pair source set: screen_2
# mldr = details: MAPPIT configuration: N-N; pair source set: Finley_Y2H
# CG5050 = details: MAPPIT configuration: N-N; pair source set: Curagen_high_conf
# rdx = details: MAPPIT configuration: N-N; pair source set: Curagen_high_conf
# 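Note: HEK293T cells with Epo stimulation, STAT-responsive firefly luciferase reporter, fold induction versus unstimulated cells divided by the larger fold induction of two negative controls lacking either bait or prey.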
binder,measurement,setting,value
B1,MAPPIT interaction score,Bro,3.14 (active)
B2,MAPPIT interaction score,Bx,6.14 (active)
same,MAPPIT interaction score,CG5618,0.207
same,MAPPIT interaction score,Lim1,1.91
B3,MAPPIT interaction score,C15; pair source set: Curagen_low_conf,-0.475
same,MAPPIT interaction score,C15; pair source set: Finley_Y2H,0.053
same,MAPPIT interaction score,CG8813,-0.848
same,MAPPIT interaction score,Lamtor3,0.248
same,MAPPIT interaction score,Nplp1,-0.193
same,MAPPIT interaction score,Rm62,-0.712
same,MAPPIT interaction score,Traf-like,0.928
same,MAPPIT interaction score,row,0.558
B4,MAPPIT interaction score,Blos2,0.473
B5,MAPPIT interaction score,Bin1,0.579
same,MAPPIT interaction score,Dhx15,1.72
same,MAPPIT interaction score,p53,-0.0711
B6,MAPPIT interaction score,Blos1,2.29
same,MAPPIT interaction score,Tm1,1.6
same,MAPPIT interaction score,mldr,0.813
B7,MAPPIT interaction score,C15; pair source set: Lit-BS-16,0.0584
same,MAPPIT interaction score,CG5050,0.169
same,MAPPIT interaction score,rdx,-0.105
